Bioassay records: PubChem BioAssay, The Scripps Research Institute Molecular Screening Center
TTR transcr act – activators of transthyretin transcription; activation, % at 16.7 µM; SH-SY5Y TTR promoter Gaussia luciferase, luminescence; 100% = recombinant luciferase protein wells; hit rate 1.3% among 92,000;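 active means activation above the mean of all tested compounds plus 3 SD, cut at about 9.5% in these data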;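 further: cells exposed to compounds for one day before reading; 0% = median of all test compound wells on the plate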
HuH7 TTR inh – HuH7 TTR transcription inhibition, counter-screen; hit rate 4% among 1,100; HuH7 TTR promoter-Gaussia luciferase reporter, luminescence; shares compounds with TTR transcr act; inhibition, % at 16.7 µM; AID 1117279;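 active means average inhibition above the solvent-only control wells' mean plus 3 SD, cut at about 15% in these data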;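 further: 0% = cells with DMSO only and 100% = cells with inhibitor control FD; inhibitors lower well luminescence so higher value means more inhibition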
TTR up confirm – confirmation of human transthyretin transcription activators; activation, % at 16.7 µM; shares compounds with TTR transcr act; AID 1117280; SHSY5Y TTR promoter Gaussia luciferase, luminescence; 100% = purified Lucia enzyme wells, no cells; 1,100 tested, under 10 active;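 active means mean activation above a set limit taken from the earlier primary screen, cut at about 11% in these data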;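 further: 0% = DMSO-treated cells and 100% = recombinant Lucia luciferase without cells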
Starred values were filed as active, the others as inactive; ! = not confirmed by another sample. The sample as a whole holds a higher share of hits than the screen did.

SMILES	TTR transcr act	others
CCN1C(=O)[C@H]2[C@@H](c3ccc(OC)cc3)N[C@]3(CCCN(Cc4ccccc4)C3=O)[C@H]2C1=O	0
CN(C)CCN1C(=O)c2oc3ccccc3c(=O)c2C1c1ccc(F)cc1 (configuration not stated)	0
C[C@H]1CN([C@@H](C)CO)S(=O)(=O)c2ccc(Br)cc2O[C@@H]1CN(C)C(=O)C1CCOCC1	24*	HuH7 TTR inh=-8;TTR up confirm=1
O=C(CCN1CCOCC1)c1ccc(N2CCCCC2)cc1	10.0*	HuH7 TTR inh=-9;TTR up confirm=0
O=[N+]([O-])c1cccc(/C=N/Nc2ccccn2)c1	6
CCn1nc(C)c(CN2CCCC(CO)(Cc3ccccc3)C2)c1C (configuration not stated)	-1
CC/C(C)=N/Nc1nc2c(c(=O)[nH]c(=O)n2C)n1Cc1ccccc1	2
c1ccc(-n2cnnc2SCc2cn3ccccc3n2)cc1	-2
Cc1cc(C)c2c(N)c(C(=O)Nc3ncc(C)s3)sc2n1	3
Cc1ccc(C)c(SCC(=O)NCc2ccco2)c1	0
COc1cc(NC(=S)N(C)C)c(OC)cc1Cl	3
CCOC(=O)C1=C(C)N(c2ccccc2)C(=O)/C1=C\c1ccco1	0
Cc1ccccc1Nc1nc(-c2ccccc2)c(C(=O)Nc2cccnc2)s1	13*	HuH7 TTR inh=-13;TTR up confirm=-1
CCc1cc(=O)oc2cc(OCC(=O)NCCCn3ccnc3)c(Cl)cc12	-1
N/C(Cc1cccs1)=N\OC(=O)COc1ccccc1Cl	11*	HuH7 TTR inh=11;TTR up confirm=0
Cc1ccc(CN(C)C(=O)c2cc(Br)c(Br)s2)o1	2
CC(=O)c1sc(-c2ccccc2)cc1NS(=O)(=O)c1ccc(C)cc1	4
Cc1[nH]c2ccccc2c1C(=O)CSc1nc2ncc(Cl)cc2[nH]1	-2
Cc1ccccc1-c1cccc([C@@H]2C[C@H]3[C@H](CON3C)CN2C)c1	-1
COc1cc(C(=O)NCCC(=O)NCCc2ccc(Cl)cc2)cc(OC)c1OC	0
COc1ccc(C(=O)C2CCCN(C(=O)c3cccc(N(C)C)c3)C2)cc1OC (configuration not stated)	12*	HuH7 TTR inh=-12;TTR up confirm=0
COc1ccccc1N1CCN(C(=O)c2cc(C3CC3)on2)CC1	2
CC(C)(C)NC(=O)C(c1ccc(C#N)cc1)n1c(=O)c(-c2ccccc2)nc2ccccc21 (configuration not stated)	-1
CCOC(=O)c1cc(S(=O)(=O)NCC2CCN(Cc3cccc(C)c3)CC2)cn1C	0
COc1ccc2oc(C(=O)NCc3cc(OC)c(OC)cc3OC)c(C)c2c1	-1
SMILES	TTR transcr act	others
CCOC(=O)c1ccc(N=Nc2c(C)[nH]n(-c3ccccc3)c2=O)cc1	0
COc1ccc(CNC(=O)C2CCCN2S(=O)(=O)c2ccc(Cl)cc2)cc1 (configuration not stated)	13*	HuH7 TTR inh=-12;TTR up confirm=0
Cc1onc(-c2ccccc2)c1C(=O)Nc1cccc(S(=O)(=O)N2CCCCC2)c1	1
Cc1csc(NC(=O)c2nn(C)c(C)c2[N+](=O)[O-])n1	0
CC(Oc1cccc2cccnc12)C(=O)N/N=C/c1ccc2c(c1)OCO2 (configuration not stated)	13*	HuH7 TTR inh=-8;TTR up confirm=-1
CC1CCc2sc3nc(NCc4ccco4)n4ncnc4c3c2C1 (configuration not stated)	2
Nc1ncnc2c1ncn2CCN1CCOCC1	13*	HuH7 TTR inh=-5;TTR up confirm=0
CCOc1ccc(C(=O)NCc2ccncc2)cc1OCC	1
Cc1cc2c(NC(=O)Nc3ccc(C(F)(F)F)cc3)cccc2nn1	0
Cc1ccc(N/C=C2\CCCCC2=O)nc1	9.9*	HuH7 TTR inh=-9;TTR up confirm=0
CN(C)/C(=C\C(=O)c1ccccc1)C(=O)c1ccccc1	1
CCN(CC)CCOCCOc1ccccc1F	-1
Cc1cc(C)cc(N(CC(=O)O)S(=O)(=O)c2c(C)noc2C)c1	1
O=S(Cc1cc(Sc2ccccc2)nc(-c2ccccc2)n1)c1ccccc1 (configuration not stated)	12*	HuH7 TTR inh=12;TTR up confirm=-1
O=C(Cc1ccc(F)cc1)N/N=C/c1ccccn1	1
Cc1ccc(/C=N/NC(=O)Cc2cccs2)o1	0
COCc1cc(C)nc2sc(C(=O)Nc3ccccc3C)c(N)c12	2
Cc1cc(C)cc(NC(=S)N(C)C)c1	-1
COCC(=O)Nc1cc(OC)c(Cl)cc1OC	-2
COc1cccc(Sc2cc(N3CCOCC3)nc(-c3ccccc3)n2)c1	-2
Cc1noc(C)c1COc1ccc(C(=O)Nc2ccccn2)cc1	0
Cc1ccc(C(=O)O/N=C(\c2ccccc2)c2cccnc2)cc1	1
CN(C)c1ccc(/C=N/NC(=O)CN2CCCCC2)cc1Br	1
N#Cc1ccc(-c2cccnc2)nc1SCC(N)=O	1
O=C(O)C1(C(=O)O)CCCC1	2
SMILES	TTR transcr act	others
O=c1ccc(=O)n(-c2ccccc2)[nH]1	1
O=Cc1cc(-c2ccccc2)[nH]c1-c1ccccc1	-1
O=S(=O)(NCCN1CCOCC1)c1ccc(Oc2ccccc2Cl)cc1	-3
Cc1cc(C)c2c(N)c(C(=O)Nc3ccccc3Cl)sc2n1	12*	HuH7 TTR inh=-6;TTR up confirm=-1
C[C@@H]1COC(=O)[C@H](Cc2ccc(F)cc2)CC/C=C/C[C@@H](CC(=O)N[C@H](CO)Cc2ccccc2)C(=O)N1	0
Cc1ccc(S(=O)(=O)N2CCOCC2)cc1C(=O)N1CCCCCC1	-2
C=CCCC(=O)N1C[C@H]2CCN(C)[C@H]2C[C@H]1c1ccc(Br)cc1	-1
CC(c1cccnc1)N(C(=O)Nc1ccccc1)C1CCCCC1 (configuration not stated)	1
CCOC(=O)/C=C/C(=O)Nc1ccc(S(=O)(=O)Nc2cc(OC)nc(OC)n2)cc1	0
O=C(O)CSc1cnc2ccccc2n1	8
COc1ccc(CN2CCN(S(=O)(=O)c3ccccc3)CC2)c(OC)c1OC	17*	HuH7 TTR inh=-14;TTR up confirm=-1
CCC(=O)N(C)C[C@H]1Oc2cc(Br)ccc2S(=O)(=O)N([C@@H](C)CO)C[C@H]1C	15*	HuH7 TTR inh=-11;TTR up confirm=0
O=C(COC(=O)CCSc1ccccc1Cl)Nc1ccc(F)cc1F	10.0*	HuH7 TTR inh=-6;TTR up confirm=3
CCCc1ccc(S(=O)(=O)Nc2ccc(C)c(NS(C)(=O)=O)c2)cc1	2
CCOC(=O)c1cnc(-c2ccccc2)nc1N1CCOCC1	-1
O=S(Cc1ccccc1)c1ccccc1 (configuration not stated)	1
Cc1c(C(=O)N(C)C)c2cc(Cl)ccc2n1O	1
Cc1ccc(-c2csc3nnc(SCC(=O)Nc4nsc(-c5ccccc5)n4)n23)cc1	-1
C[C@H](CO)N1C[C@H](C)[C@H](CN(C)C(=O)CC2CC2)Oc2cc(Br)ccc2S1(=O)=O	0
O=C(CSc1nc2ncc(Cl)cc2[nH]1)NCC(=O)Nc1ccc(F)c(F)c1F	11*	HuH7 TTR inh=-11;TTR up confirm=0
CCOC(=O)C1C(=O)CC(C)(O)C(C(=O)OCC)C1c1cccc(OC)c1 (configuration not stated)	3
CN(Cc1ccco1)c1ncnc2ccc(-c3ccc4c(c3)OCO4)cc12	27*!	HuH7 TTR inh=-6;TTR up confirm=0
